Structures are written as SMILES. Compounds without any hit were thinned out: in the full panel of roughly 83,000, 20% have a hit.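 Percent growth is the endpoint: 0 to 100 indicates growth inhibition (40 means 60% inhibition), 0 means no net growth, and negative values indicate cell death.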 Unmarked numbers belong to inactive results. Activity calls are given as the source filed them. How the source made its calls: active means growth percent below 10; inactive means the rest.

Test systems include DU-145 prostate; K-562 leukemia; MALME-3M melanoma; MDA-MB-231 breast; RXF 393 renal; SF-268 CNS; SF-295 CNS; SF-539 CNS; UACC-257 melanoma; M14 melanoma; HCT-15 colon; HT29 colon; SNB-19 CNS; U251 CNS; PC-3 prostate; SK-MEL-5 melanoma; UACC-62 melanoma; LOX IMVI melanoma; SK-MEL-28 melanoma.
Holding throughout (test): NCI-60 one-dose screen, 48 h (100 = growth as untreated, 0 = no growth, -100 = all killed)
Settings in all cases: 10 µM unless noted

With `CCCCCCNC(=O)Oc1ccc(/C(=C(\C)c2ccccc2)c2ccc(OCCN(CC)CC)cc2)cc1`, the growth in the assay on DU-145 prostate is 87.7%; in the assay with K-562 leukemia, 2.08% (active); with MALME-3M melanoma, 33%; in the assay on MDA-MB-231 breast, 68.9%; in the assay on RXF 393 renal it was 32.7%; in the assay with SF-268 CNS, 55.8%. For the same compound, the growth in the assay with SF-295 CNS is 83.1%; in the assay on SF-539 CNS, 50%; in the assay on UACC-257 melanoma, -1.51% (active); with M14 melanoma, -40.1% (active); in the assay on HCT-15 colon it was 4.48% (active); in the assay with HT29 colon it was -16.1% (active). Besides, the growth with SNB-19 CNS is 63.6%; with U251 CNS, 38.2%; in the assay on PC-3 prostate, 45.4%; with SK-MEL-5 melanoma it was 41.9%; in the assay with UACC-62 melanoma, 18.4%; with LOX IMVI melanoma, 67.8%. Also, the growth in the assay with SK-MEL-28 melanoma was 61.1%.
Turning to `COc1ccc(/C=N\NC(=O)CN2CCN(c3cc4c(cc3F)c(=O)c(C(=O)N/N=C/c3ccc(OC)cc3)cn4C3CC3)CC2)cc1`, the growth in the assay on DU-145 prostate is 91.6%; in the assay on K-562 leukemia it was 71.7%; in the assay on MALME-3M melanoma, 85.2%; in the assay on MDA-MB-231 breast, 85.7%; in the assay with RXF 393 renal it was 83.3%; in the assay on SF-268 CNS, 76.7%. Besides, the growth in the assay on SF-295 CNS is 91.3%; with SF-539 CNS it was 83%; with UACC-257 melanoma, 91.6%; in the assay with M14 melanoma, 92.1%; with HCT-15 colon, 76.6%; in the assay with HT29 colon it was 90.2%. For the same compound, the growth in the assay on SNB-19 CNS is 86.2%; with U251 CNS it was 95%; in the assay on PC-3 prostate it was 71.9%; in the assay with SK-MEL-5 melanoma, 72.2%; in the assay on UACC-62 melanoma it was 83.3%; in the assay on LOX IMVI melanoma it was 90.1%. Moreover, in the assay on SK-MEL-28 melanoma, the growth is 93.9%.
On to `Brc1cccc(-c2cc(-c3ccc4c(c3)OCCO4)[nH]n2)c1`, for which the growth with DU-145 prostate is 21% [25 µM]; in the assay with K-562 leukemia, 14.7% [25 µM]; in the assay with MALME-3M melanoma, 49.1% [25 µM]; in the assay with MDA-MB-231 breast it was 33.4% [25 µM]; in the assay with RXF 393 renal, -18.6% [25 µM] (active); in the assay on SF-268 CNS it was 50.5% [25 µM]. The growth in the assay on SF-295 CNS is 0.112% [25 µM] (active); in the assay with SF-539 CNS, -14.1% [25 µM] (active); with UACC-257 melanoma, 62.4% [25 µM]; with M14 melanoma, 20.9% [25 µM]; in the assay with HCT-15 colon it was 15.9% [25 µM]; with HT29 colon it was 1.56% [25 µM] (active). Moreover, the growth in the assay with SNB-19 CNS was 34% [25 µM]; with U251 CNS, 22% [25 µM]; with PC-3 prostate it was 26.3% [25 µM]; in the assay on SK-MEL-5 melanoma it was 10% [25 µM]; in the assay with UACC-62 melanoma it was 36.8% [25 µM]; in the assay with LOX IMVI melanoma it was 34% [25 µM]. For the same compound, the growth in the assay on SK-MEL-28 melanoma was 59.7% [25 µM].
For the compound `O=[N+]([O-])c1cccc(-c2nc3sccn3c2-c2ccnc(NCCCNS(=O)(=O)c3cccc(F)c3)n2)c1`, the growth was 9.77% (active) with DU-145 prostate; 4.26% (active) in the assay on K-562 leukemia; -10.6% (active) in the assay on MALME-3M melanoma; 47.6% in the assay on MDA-MB-231 breast; 52% in the assay on RXF 393 renal; 11.8% in the assay with SF-268 CNS. Further, the growth is 5.83% (active) in the assay with SF-295 CNS; 34.8% with SF-539 CNS; -15.2% (active) in the assay on UACC-257 melanoma; -1.16% (active) in the assay with M14 melanoma; 2.21% (active) in the assay with HCT-15 colon; 21.3% in the assay on HT29 colon. In addition, the growth in the assay on SNB-19 CNS was 41.2%; in the assay with U251 CNS, 39.8%; with PC-3 prostate it was -14% (active); in the assay on SK-MEL-5 melanoma it was -71.2% (active); with UACC-62 melanoma it was -37.8% (active); in the assay with LOX IMVI melanoma, -17.6% (active). Moreover, in the assay with SK-MEL-28 melanoma, the growth is -4.71% (active).
As for `CCN(CC)CCCC(C)Nc1ccnc2c(OC)cccc12` (configuration not stated), the growth is 120% with DU-145 prostate; 121% in the assay with K-562 leukemia; 142% in the assay with MALME-3M melanoma; 107% in the assay with MDA-MB-231 breast; 135% with RXF 393 renal; 124% in the assay on SF-268 CNS. Besides, the growth was 109% with SF-295 CNS; 116% in the assay with SF-539 CNS; 113% in the assay on UACC-257 melanoma; 108% in the assay with M14 melanoma; 120% with HCT-15 colon; 107% in the assay on HT29 colon. Further, the growth was 113% in the assay on SNB-19 CNS; 102% in the assay on U251 CNS; 104% in the assay on PC-3 prostate; 111% in the assay on SK-MEL-5 melanoma; 114% with UACC-62 melanoma; 107% with LOX IMVI melanoma. Also, the growth with SK-MEL-28 melanoma was 119%.
As to `O=C(Nc1ccc(Oc2ccc(F)cc2)c(Cl)c1)c1cccnc1`, the growth in the assay with DU-145 prostate is 87%; with K-562 leukemia it was 50.9%; in the assay on MALME-3M melanoma, 103%; with MDA-MB-231 breast it was 93.7%; in the assay on RXF 393 renal, 90.2%; in the assay with SF-268 CNS, 95%. In addition, the growth in the assay with SF-295 CNS was 86%; in the assay with SF-539 CNS, 94.4%; in the assay on UACC-257 melanoma, 91.4%; in the assay on M14 melanoma it was 97.3%; in the assay on HCT-15 colon, 84.3%; in the assay on HT29 colon it was 88.5%. The growth was 93.2% in the assay with SNB-19 CNS; 89% in the assay with U251 CNS; 90.7% in the assay with PC-3 prostate; 79.5% in the assay on SK-MEL-5 melanoma; 81.3% in the assay on UACC-62 melanoma; 91.2% in the assay with LOX IMVI melanoma. In addition, the growth with SK-MEL-28 melanoma is 103%.
As for `CN1CCN(Cc2ccc(NC(=O)c3cncc(C#Cc4cnc(N)c5cccnc45)c3)cc2C(F)(F)F)CC1`, the growth in the assay on DU-145 prostate was 24.6%; with K-562 leukemia, 1.39% (active); in the assay on MALME-3M melanoma, -56.8% (active); in the assay with MDA-MB-231 breast, -20% (active); in the assay on RXF 393 renal, -18.2% (active); in the assay with SF-268 CNS, 26.3%. Also, the growth in the assay with SF-295 CNS was 12.7%; in the assay on SF-539 CNS, -28.3% (active); with UACC-257 melanoma it was 18.8%; with M14 melanoma, -18.8% (active); with HCT-15 colon, 22.9%; with HT29 colon, 7.8% (active). Moreover, the growth in the assay on SNB-19 CNS was 39.8%; with U251 CNS it was 33.9%; in the assay on PC-3 prostate, 29.3%; in the assay on SK-MEL-5 melanoma, -23.6% (active); in the assay with UACC-62 melanoma it was -47.6% (active); in the assay on LOX IMVI melanoma, -76.6% (active). In addition, the growth in the assay on SK-MEL-28 melanoma is -2.55% (active).
Regarding `S=c1[nH]nc(CSc2ncnc3c2c(-c2ccccc2)cn3-c2ccc(Cl)cc2)o1`, the growth in the assay with DU-145 prostate was 106%; in the assay with K-562 leukemia, 92.3%; in the assay with MALME-3M melanoma, 98.5%; in the assay with MDA-MB-231 breast it was 94.3%; in the assay with RXF 393 renal, 125%; in the assay with SF-268 CNS, 97.5%. Besides, the growth is 102% in the assay with SF-295 CNS; 94.7% with SF-539 CNS; 105% in the assay on UACC-257 melanoma; 100% in the assay with M14 melanoma; 117% in the assay on HCT-15 colon; 107% in the assay with HT29 colon. For the same compound, the growth in the assay on SNB-19 CNS is 94.6%; in the assay with U251 CNS, 93.8%; in the assay on PC-3 prostate, 88.1%; in the assay with SK-MEL-5 melanoma, 104%; in the assay with UACC-62 melanoma it was 89.1%; in the assay on LOX IMVI melanoma, 90.2%. Further, the growth in the assay with SK-MEL-28 melanoma was 115%.

These data come from PubChem BioAssay (NCI).
